An excerpt weighted towards active compounds, which were near 4.8% of everything screened.
HepG2 viability: HepG2 cytotoxicity, counter-screen for TGF-b inhibitors; HepG2 CAGA-GFP viability, ATP luminescence, 18 h; Potency, µM (doses to about 46.1 µM), inactives show top-dose activity change, negative = cytotoxicity, hits mostly cytotoxic; hit rate 0.76% among 410,000; further: potency means the concentration at half of the fitted maximal effect
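CellTiter-Glo luminescence gave cytotoxicity after 18 hours at 37 degrees C. The cells were HepG2 CAGA-GFP in 1% FBS DMEM, stimulated with 500 pg/mL TGF-beta after compound addition. %Activity was normalised to no-cell wells (complete cell-killing) and DMSO (no toxicity), and curves were fitted and classified.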
D3 antag: antagonists of human D3 dopamine receptor; P35462; D3R cells, DiscoveRx beta-arrestin luminescence, antagonist mode; hits give low values; max response, negative = inhibition, %; hit rate 2.5% among 360,000; in the data active means max response below about -50%; inconclusive means no clear call, values can overlap the other calls; further: on the % scale 0 is the no-effect control and ±100 the full control effect
Target sequence (P35462 whole entry, looked up): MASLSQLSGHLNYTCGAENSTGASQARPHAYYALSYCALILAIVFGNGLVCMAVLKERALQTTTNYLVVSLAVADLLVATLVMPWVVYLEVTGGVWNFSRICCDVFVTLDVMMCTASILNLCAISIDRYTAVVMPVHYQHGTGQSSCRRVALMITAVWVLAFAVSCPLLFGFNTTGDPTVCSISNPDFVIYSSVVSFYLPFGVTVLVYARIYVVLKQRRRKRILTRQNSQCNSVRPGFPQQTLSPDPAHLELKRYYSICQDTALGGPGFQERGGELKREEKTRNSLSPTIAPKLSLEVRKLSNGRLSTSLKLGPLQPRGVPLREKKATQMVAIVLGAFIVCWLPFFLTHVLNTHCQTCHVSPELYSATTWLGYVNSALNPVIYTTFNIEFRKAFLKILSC
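Cells expressing the human receptor were seeded at 1500 cells/well, incubated overnight at 37 degrees C in 5% CO2, then exposed to library compounds with dopamine controls for 90 minutes at 37 degrees C before luminescent detection.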
TGFb SMAD3 inh: TGF-b pathway inhibition; HepG2 CAGA-GFP TGF-b/SMAD3 reporter, GFP fluorescence, 18 h; TGF-beta stimulated, 500 pg/mL final; hit rate 1.2% among 410,000; AID 588855; Potency, µM (doses to about 46.1 µM), for the others: at the highest dose activity, negative = inhibition, hits mostly inhibitors; further: potency means the concentration at half of the fitted maximal effect; on the % scale 0 is the no-effect control and ±100 the full control effect; nearly all actives have a fitted effect of over 65% in size
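HEPG2 CAGA-GFP, 1000 cells/well; 2 h settle, 37 C; cpd via pin tool; TGF-b 500 pg/mL final; 18 h, 37 C; GFP imaging ex488/em500-530; %Activity normalised to -TGF-b and +DMSO controls; CRC fit, curve class.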
ATXN viability: cell viability loss in ATXN counter-screen; hit rate 0.49% among 400,000; S2 cells (HEK-293 line with an ATXN2-luciferase reporter) viability, CellTiter-Fluor protease fluorescence, 24 h; Potency, µM (doses to about 56.7 µM), hits mostly cytotoxic; AID 651635; further: potency means the concentration at half of the fitted maximal effect; nearly all actives have a fitted effect of over 40% in size
ATXN2 expr inh: ATXN2 expression inhibition; hit rate 0.72% among 360,000; HEK-293 ATXN2-luciferase reporter, luminescence, 24 h; AID 1745845; Potency, µM (doses to about 57 µM), for inactives: at the top dose activity change, negative = inhibition, most hits filed as inhibitors; further: potency means the concentration at half of the fitted maximal effect; on the % scale 0 is the no-effect control and ±100 the full control effect; nearly all actives have a fitted effect of over 55% in size
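qHTS (up to 57 uM final) was run with 24 h compound exposure of reporter cells at 37 °C. Each well was multiplexed: SteadyGlo luminescence measured ATXN2-luciferase expression after a fluorogenic Gly-Phe-AFC viability readout (25 uM final).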
D3 ag: D3 dopamine receptor (human) agonism; P35462; D3R DiscoveRx beta-arrestin cells, luminescence, 90 min; max activation, %; hit rate 0.58% among 410,000; AID 652048; in the data active means max activation above about 30%; further: 0% is about no effect
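Agonist mode: compounds and dopamine controls were applied to plated cells for 90 min at 37 degrees C after an overnight attachment at 1500 cells/well. Luminescent read-out followed 30 - 60 minutes at room temperature with DiscoveRx detection reagent.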
An asterisk follows results filed as active; i = inactive; ? = inconclusive; / = no result shown; ! = not active in a repeat. Unless noted, the call rests on the fitted dose curve; in most records, active means well fitted curve in the direction sought with a large enough effect; inconclusive means small, poorly fitted or top-dose-only effect, or another doubt; inactive means no such curve, though single readings can be large; an effect the other way counts as inactive or inconclusive.

SMILES | HepG2 viability | D3 antag | TGFb SMAD3 inh | ATXN viability | ATXN2 expr inh | D3 ag
Nc1nnc(SCC(=O)OCC(=O)c2ccccc2)s1 | 4% | -20 | 0% | i | 8% | 7
CCOC(=O)C1CCCN(CC(=O)c2ccc(F)cc2)C1 (configuration not stated) | 3% | -66* | 5% | i | -4% | -14
Cc1cc2c(cc1C)NC(CC(=O)Nc1ccccc1SC(F)(F)F)C(=O)N2 (configuration not stated) | 7% | / | 22% | / | 26% | 0
Cc1ccccc1NC(=O)CCN1CCN(C/C=C/c2ccccc2)CC1 | -40% | -26 | -20% | i | -18% | 25
NC(N)=Nc1nc(CCN2C(=O)c3ccccc3C2=O)cs1 | 2% | 22 | 12% | i | 1% | 48*
O=C(CN1C(=O)c2ccccc2S1(=O)=O)c1ccccc1F | 5% | 10 | -13% | i | 7.9µM* | -1
O=C(NCCNC1CCC(c2ccccc2)CC1)c1cccs1 (configuration not stated) | 5% | -54* | -10% | / | -17% | -11
CCOc1cccc2sc(N(CCN(C)C)C(=O)/C=C/c3cccs3)nc12 | -68% | ? | ? | ? | ? | -15
COc1ccc(CN2CCNC(=O)C2CC(=O)NC2CCCCCC2)c(F)c1 (configuration not stated) | -34% | -69* | -10% | i | -13% | -25
COc1ccc2[nH]c3c(c2c1)CCN1C(=O)C(CC(=O)NCC24CC5CC(CC(C5)C2)C4)C[C@H](C(=O)N2CCOCC2)[C@@]31C (some centres not stated) | -18% | -5 | ? | ? | -12% | -3
COc1ccc(-c2onc(C)c2C)cc1S(=O)(=O)NCC1CCN(Cc2ccccc2F)CC1 | -41% | / | -34% | / | / | -10
O=C(O)CN1C(=O)NC2(CCCc3ccccc32)C1=O (configuration not stated) | 15% | -19 | -2% | i | -10% | -6
CCOC(=O)c1c(-c2ccccc2)oc2ccc(NS(=O)(=O)c3cc(C)c(C)cc3C)cc12 | -32% | / | ? | i | -13% | -5
CCOC(=O)c1c(C)oc2ccc(OCc3cc(C(=O)OC)oc3C)cc12 | -15% | 39 | 0% | i | 22% | 33*
Cc1ccc2c(/C=C/c3c[nH]c4ccccc34)ccnc2c1C | -47% | / | ? | / | / | /
Cn1c(SCc2ccccc2)nc(N)c(N=O)c1=O | 10µM* | 3 | ? | ? | / | 6
CC(=O)Nc1ccc(NC(=O)C2Cc3c(-c4ccco4)ccnc3O2)cc1 (configuration not stated) | -25% | -61* | 4% | i | 3% | -8
CN(C)CCOC(c1ccc(Cl)cc1)c1ccccn1 (configuration not stated) | -20% | -2 | 1% | i | -8% | 41*!
Cc1ccc(C(=O)NCCc2nnc3n2CCN(Cc2ccnc4ccccc24)CC3)c(C)c1 | / | / | / | i | / | /
CC(C)(C)OC(=O)N(c1cccc2cccnc12)S(=O)(=O)c1ccccc1Br | -40% | / | 4.5µM* | / | / | /
Cc1ccc(Cn2c(=N)n(CC(=O)c3ccc([N+](=O)[O-])cc3)c3ccccc32)cc1 | -25% | -4 | -22% | / | 20µM* | -28
Cc1ccc(S(=O)(=O)Nc2ccc(SC(F)F)cc2)c(C)c1 | -72% | 0 | 13µM* | ? | -37% | 6
COC(=O)c1ccc(CSc2c(C(C)C)cnc3c2c(=O)n(C)c(=O)n3C)cc1 | 9% | / | -7% | / | / | 7
CC(C)(C)OC(=O)CN(Cc1ccc(Cl)cc1)Cc1ccc([N+](=O)[O-])s1 | / | / | / | / | -19% | /
O=C(NCc1ccccc1Cl)c1cccc2c1C(=O)c1ccc(-c3ccc(OC(F)(F)F)cc3)cc1S2(=O)=O | -2% | 54 | -6% | ? | ? | 31*
SMILES | HepG2 viability | D3 antag | TGFb SMAD3 inh | ATXN viability | ATXN2 expr inh | D3 ag
C(=C\c1ccccc1)/CN1CCN(C(c2nnnn2Cc2ccccc2)C2CC2)CC1 (configuration not stated) | -20% | -62* | ? | ? | -39% | -4
CC(C)(C)C(=O)NC(=S)NNC(=O)c1ccc(-c2ccccc2)cc1 | -51% | ? | 10µM* | ? | / | -29
O=C(C[C@H]1C/C=C\CC[C@@H](Cc2ccc(F)cc2)C(=O)OC[C@H]2CCCN2C1=O)N[C@H](CO)Cc1ccccc1 | -2% | -8 | -25% | i | -9% | 32*
CC1CC2(C)Oc3ccccc3CC2C(C)C1CNCCCN(C)C (configuration not stated) | 13µM* | ? | ? | ? | 14µM* | -19
O=C1NN=C(c2ccc(Cl)cc2)CC1c1cccc(Cl)c1 (configuration not stated) | -5% | -61* | -24% | ? | -32% | 9
O=C(Cn1cnc2ccccc2c1=O)Nc1cccc(-c2nnc3n2CCCCC3)c1 | -12% | -51* | 24% | i | 2% | -1
Oc1ccccc1N=Cc1c(O)ccc2oc3c(c12)CCCC3 | -121% | 10 | 13µM* | ? | / | 9
O=C(NCCc1ccccc1)C1(c2ccccc2)CCCC1 | -9% | -2 | -1% | i | -13% | -4
c1ccc(-c2nnnn2-c2ccccc2)cc1 | -20% | 2 | 8% | i | -20% | 12
COC(=O)C1=C(C)N(Cc2ccccc2)C(=NCCc2c[nH]c3ccccc23)N[C@H]1c1cccc(F)c1 | -101% | -1 | ? | 22µM* | ? | -21
CCN(CC)C(=O)CSc1nsc(SCC(=O)N(CC)CC)c1C#N | 0% | -55* | -1% | i | -8% | -3
Cc1cc(=O)c2cc(C(=O)Nc3ccc(C)c(C)c3)ccc2[nH]1 | 11% | / | 1% | i | -7% | -6
O=C(CCN1CCc2ccccc2C1)Nc1ccc2c(c1)OCO2 | -17% | -67* | 0% | i | 3% | -10
O=C(CCl)NC(Cc1ccccc1)C(=O)OCC(=O)c1ccc(-c2ccccc2)cc1 (configuration not stated) | -61% | 5 | ? | 15µM* | -22% | 6
CCOc1ccc(NC(=O)c2c(NCc3sccc3C)sc3c2CCCCC3)cc1 | -36% | / | ? | / | / | -19
CCOC(=O)c1c(/N=C/c2cc([N+](=O)[O-])ccc2O)sc(C)c1C | 3% | 1 | -7% | i | 1% | -5
Cc1ccc(C(=O)O/N=C/c2c(N3CCOCC3)n(C)c3ccccc23)cc1 | -19% | 46 | -16% | ? | ? | 53*
CCOc1ccc(-c2cc3nc(C4CCN(C(=O)OC(C)(C)C)CC4)c(C(=O)Nc4ccc(C)cc4C)cn3n2)cc1 | -2% | / | -2% | ? | 11% | 17
CCOC(=O)c1c(NC(=O)Cc2ccccc2)sc2c1CCN(CC)C2 | -23% | -64* | -21% | i | -13% | -14
CCc1nnc(NC(=O)c2cc(=O)c3cc(C)ccc3o2)s1 | -4% | / | -11% | i | 1% | -3

High-throughput results as filed in PubChem BioAssay.
